Data on 36 compounds can be found in PubChem BioAssay.

SMILES strings stand for the structures.

The assay in a line: small molecules captured by biotinylated probe aFSTL3 – biochemical, small-molecule microarray, fluorescence 635/667, stem cell growth factor project, primary screen (AID 1064).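 Also: measures binding of the biotinylated anti-FSTL3 antibody to printed compounds.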 The following applies: higher = more signal.
`C#CCCCON=C1[C@H]2CCn3c(=O)n(C)c(=O)n3[C@H]2[C@H](O)[C@@H]2O[C@H]12`: the composite z-score is -0.454.
With `CCCCC#C[C@@H]1C=C[C@H](OC(C)=O)[C@@H](COC(C)=O)O1` the figure was -0.515; with `CO[C@@H]1COC(=O)[C@@H](C)COC(=O)[C@@H](C)NC(=O)CC=C[C@@H]1C`, -0.538.
As for `Cc1ccc(S(=O)(=O)OC[C@H]2CN3[C@H](c4ccc(Br)cc4)[C@@H](C)CC[C@H]3C(=O)O2)cc1`, the figure is -0.307; as for `COc1ccc(COC(=O)NN=C2C[C@@H](O)[C@@H](O)[C@@H]3[C@@H]4C(=O)N(c5cccc(Oc6ccccc6)c5)C(=O)[C@@H]4CC[C@@H]23)cc1`, 0.809.
With `O=C1C2=CC[C@H]3C(=O)N(c4cccc(Oc5ccccc5)c4)C(=O)[C@H]3[C@H]2[C@H](O)[C@@H]2O[C@H]12` the figure was -0.476; with `CC(CCN1CCCCc2nc(C)c(C)cc21)=NO[C@H](C)c1cn([C@H](CO)Cc2ccccc2)nn1`, -0.476; with `CO[C@@H]1COC(=O)[C@H](CCSC)NC(=O)CC=C[C@@H](C)COC(=O)CCC[C@H]1C`, -0.994.
Compound `CC(CCN1CCCc2nc(C)c(C)cc21)=NO[C@@H](C)c1cc(-c2c(C)cc(C)cc2C)no1` yielded a composite z-score of -0.34.
With `CO[C@@H]1COC(=O)[C@@H](C)NC(=O)CC=C[C@@H](C)[C@H](NS(=O)(=O)c2ccc(C)cc2)COC(=O)[C@H](C)NC(=O)CC=C[C@H]1C` the figure was -0.505; with `CCN1C(=O)[C@H]2[C@H]3[C@H](O)[C@H](O)CC(=NOC[C@H]4O[C@H](c5ccccc5)C=C[C@@H]4Oc4ccc(OC)cc4)[C@@H]3CC[C@H]2C1=O`, -0.0474.
As for `CCOC(=O)[C@H](CC(C)C)NC(=O)CCC1CC(OC(=O)NCc2cccc3ccccc23)CC2(CCCC(COC(=O)NCC3CCCCC3)O2)O1` (stereo partly specified), the figure is -0.338; as for `CC(C)CCN1CCc2nc(COc3ccccc3)c3c(c2C1)CO[C@@H](C)C3`, 0.188; as for `COC(=O)CC=C[C@@H](C)[C@@H](C=NO[C@H](C)c1cn([C@H](CO)Cc2ccccc2)nn1)OC`, -0.42.
With `CON=C(C)CCC(=O)OC[C@H]1O[C@H](c2ccccc2)C=C[C@@H]1Oc1ccc(OC)cc1` the figure was -0.0269; with `CCOC(=O)NN=C1C[C@@H](O)[C@@H](O)[C@@H]2[C@@H]3C(=O)N(c4cccc(Oc5ccccc5)c4)C(=O)[C@@H]3CC[C@@H]12`, -0.216; with `CCN1C(=O)[C@H]2[C@H]3[C@H](O)[C@H](O)CC(=NO[C@@H](C)c4cn([C@H](CO)Cc5ccccc5)nn4)[C@@H]3CC[C@H]2C1=O`, -0.687.
`COC(=O)CC=C[C@@H](C)[C@@H]1C=C[C@H](O)[C@@H](CO)O1` displayed a composite z-score of -0.202.
With `C[C@@H](ON=C1[C@H]2CCn3c(=O)n(-c4ccccc4)c(=O)n3[C@H]2[C@H](O)[C@@H]2O[C@H]12)c1cn([C@@H]2COC[C@H]2O)nn1` the figure was -0.648; with `CC(CCC(=O)OC[C@H]1O[C@H](C#Cc2ccccc2)C=C[C@@H]1Oc1ccc(C)cc1)=NO[C@H](C)c1cn([C@H](CO)Cc2ccccc2)nn1`, -0.544; with `C#CCCCON=C1C[C@@H](O)[C@@H](O)[C@@H]2[C@@H]3C(=O)N(C(C)(C)C)C(=O)[C@@H]3CC[C@H]12`, 1.86.
As for `COc1ccc(COC(=O)NN=C2C[C@@H](O)[C@@H](O)[C@@H]3[C@@H]4C(=O)N(C5CCCCC5)C(=O)[C@@H]4CC[C@H]23)cc1`, the figure is 1.21; as for `COC(=O)CC=C[C@H](C)[C@@H](OCc1cccc(Br)c1)[C@@H](C)[C@H](OC)C1CCCCC1`, -0.191.
With `Cc1ccc(S(=O)(=O)N[C@@H]2COC(=O)[C@@H](C)COC(=O)CC=C[C@H]2C)cc1` the figure was -0.305.
In the case of `O=C1[C@H]2[C@H]3[C@H](O)[C@H](O)CC(=NO[C@@H]4O[C@H](CO)[C@@H](O)[C@H](O)[C@H]4O)[C@H]3CC[C@H]2C(=O)N1c1cccc(Oc2ccccc2)c1`, the composite z-score was -0.249.
Take `CCC1=NOC(CCC2CC(OC(=O)NCc3cccc4c3OCO4)CC3(CCCC(COC(=O)NCCc4ccccc4OC)O3)O2)C1` (stereo unspecified): the composite z-score is -0.173.
In turn, `CCOC(=O)[C@H](CC(C)C)NC(=O)CCC1CC(OC(=O)NCc2cccc3ccccc23)CC2(CCCC(COC(=O)NCCOc3ccccc3)O2)O1` (stereo partly specified) yielded a composite z-score of -0.646.
As for `O=c1n(Cc2cc3c(cc2Cl)OCO3)c(=O)n2n1CC[C@@H]1C(=NOCc3ccccc3)[C@H]3O[C@H]3[C@@H](O)[C@@H]12`, the figure is -0.381.
`COC(=O)[C@@H]1CC[C@H](C)[C@@H](c2ccc(C)cc2)N1C(=O)c1ccc(C=NO[C@@H](C)c2cn([C@H](CO)Cc3ccccc3)nn2)cc1` had a composite z-score of -0.612.
With `CC(C)=CCCC(C)=CCON=C1C[C@@H](O)[C@@H](O)[C@@H]2[C@@H]3C(=O)N(Cc4ccccc4)C(=O)[C@@H]3CC[C@H]12` the figure was -0.402; with `CC(C)C[C@H](NC(=O)CCC1CC(OC(=O)NCc2cccc3ccccc23)CC2(CCCC(COC(=O)NCc3ccccc3)O2)O1)C(=O)NCC(c1ccccc1)c1ccccc1` (stereo partly specified), -0.572; with `CC(C)CON=C1C[C@@H](O)[C@@H](O)[C@@H]2[C@@H]3C(=O)N(C4CCCCC4)C(=O)[C@@H]3CC[C@@H]12`, -0.216.
As for `C[C@@H](c1ccccc1)N1C(=O)[C@H]2[C@H]3[C@H](O)[C@H](O)CC(=NO[C@@H]4O[C@H](CO)[C@@H](O)[C@H](O)[C@H]4O)[C@H]3CC[C@H]2C1=O`, the figure is -0.528.
As for `COC(=O)[C@@H]1CC[C@H](C)[C@@H](c2ccc(C)cc2)N1C(=O)c1ccc(C=NOC[C@@H](C)[C@H](OCc2ccccc2)C(C)C)cc1`, the figure is -0.613; as for `C[C@@H](c1ccccc1)N1C(=O)[C@H]2[C@H]3[C@H](O)[C@H](O)CC(=NOCc4ccccc4)[C@H]3CC[C@H]2C1=O`, -0.393.
`COC(=O)CC=C[C@@H](C)[C@@H](C=NOCC[C@@H]1C=C[C@H](OC(C)=O)[C@@H](COC(C)=O)O1)OC` registered a composite z-score of -0.413.
